# Over roughly 33,000 sequences, “E-score (-0.5 to 0.5)” has its median near -0.012; the highest 2% begin near 0.29. Many of the other results were omitted from the sample, so the highest values are more common in it than they were.
# Target: T1, Ybr033w (UniProt P38073)
# T1 sequence: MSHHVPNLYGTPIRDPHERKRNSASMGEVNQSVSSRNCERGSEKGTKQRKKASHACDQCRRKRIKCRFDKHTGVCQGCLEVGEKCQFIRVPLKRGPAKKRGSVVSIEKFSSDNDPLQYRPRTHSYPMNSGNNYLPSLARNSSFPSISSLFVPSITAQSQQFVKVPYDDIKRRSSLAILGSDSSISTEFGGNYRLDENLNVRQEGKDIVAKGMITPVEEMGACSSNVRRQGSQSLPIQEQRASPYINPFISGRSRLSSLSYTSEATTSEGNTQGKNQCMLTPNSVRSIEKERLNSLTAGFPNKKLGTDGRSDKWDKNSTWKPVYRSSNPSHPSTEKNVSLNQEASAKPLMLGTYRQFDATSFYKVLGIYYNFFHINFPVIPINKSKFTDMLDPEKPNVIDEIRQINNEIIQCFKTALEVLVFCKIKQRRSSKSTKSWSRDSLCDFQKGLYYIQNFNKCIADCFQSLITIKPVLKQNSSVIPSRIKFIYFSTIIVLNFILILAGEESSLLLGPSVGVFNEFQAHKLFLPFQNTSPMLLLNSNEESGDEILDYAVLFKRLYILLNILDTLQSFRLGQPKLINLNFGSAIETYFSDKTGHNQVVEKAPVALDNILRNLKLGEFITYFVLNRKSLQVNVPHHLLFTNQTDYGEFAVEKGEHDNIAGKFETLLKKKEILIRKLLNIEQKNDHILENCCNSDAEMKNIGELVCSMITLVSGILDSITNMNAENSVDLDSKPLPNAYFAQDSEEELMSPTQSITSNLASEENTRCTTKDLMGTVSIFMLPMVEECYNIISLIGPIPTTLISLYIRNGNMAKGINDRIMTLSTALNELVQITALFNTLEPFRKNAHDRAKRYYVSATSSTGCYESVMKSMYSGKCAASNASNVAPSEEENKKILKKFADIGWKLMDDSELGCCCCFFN
# Assay: PBM E-score (8-mer binding enrichment) (E-score (-0.5 to 0.5)); higher = stronger / more preferred TF binding
# Conditions: protein concentration: 200 nM; construct: GST-full length
# Summary of the method: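 Full-length yeast transcription factors or their DNA-binding domains, GST-tagged and expressed with PURExpress, were applied at about 100-200 nM to universal all-10-mer Agilent arrays. These arrays had been made double-stranded by primer extension on fresh or once-stripped slides. Detection used fluorescent anti-GST, normalisation used masliner, and E-scores for ungapped eight-base words pooled with reverse complements came from the Universal PBM Analysis Suite.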
row,Sequence,PBM E-score
1,CTGTGAGC,-0.0445
2,CTTCCGGA,0.274
3,CGTTAATA,0.166
4,GGTTCTGA,-0.0472
5,GAGTCGAA,0.173
6,ACACGTGT,-0.0649
7,AATCCAGA,0.295
8,GTTGAGTA,0.127
9,AAGTTTAA,0.139
10,CATAAAAC,0.0263
11,TAGAAAGA,-0.0722
12,CTTAGAAA,0.138
13,ATTAACTG,0.333
14,GTTAACAA,0.0731
15,TAAATAAA,0.301
16,AACTTAAT,0.314
17,GTCCTTCA,-0.0408
18,GACCATTA,0.2
19,ACAATATG,0.199
20,AAAATTCA,0.359
21,AGGTTACC,0.0897
22,ATTAGATA,0.222
23,GCAAAACA,0.0364
24,CACACTAA,0.299
25,ATGACAAC,0.111
26,GCGAGGAA,0.125
27,ATAAGGAC,-0.0427

row,Sequence,PBM E-score
1,GCCGTTTA,0.0411
2,ATTGGTGC,0.0298
3,CTGGAAAC,-0.0702
4,ACGGAAAC,-0.12
5,GCTACGCC,-0.239
6,ATAAAATG,0.219
7,CCCGAGGC,-0.329
8,AGTTGTTA,0.174
9,CCGATTTA,0.183
10,CTTATTAA,0.17
11,AACAATCG,0.0843
12,CAAGTTAG,0.0992
13,TTAACGAA,0.296
14,AATCTTCT,0.132
15,CATCCGCA,0.156
16,AAGGAAAC,0.0412
17,CAAATCCG,0.0419
18,GCGGATTA,0.285
19,ATAACAAA,0.29
20,ATACCATG,-0.0754
21,ACATAAGC,0.0339
22,AATTTTCA,0.252
23,AATATATG,0.204
24,ACCAAGCC,-0.0301
25,AACAGTAA,0.173
26,AGTTATTG,0.223
27,GTAAATTA,0.193

row,Sequence,PBM E-score
1,GAAAGCCA,-0.136
2,AGTCCTTA,-0.049
3,AAAATGAT,0.369
4,AATAATAC,0.245
5,AGTACAAT,0.302
6,GGGATAAC,0.00039
7,ATATTTAG,0.321
8,TCAGAAAA,0.0198
9,GAATTATA,0.307
10,AATTATAC,0.284
11,GAATATTA,0.315
12,GAGGAAAA,0.199
13,AAAATCTA,0.289
14,CAAATACC,0.112
15,GACTAGTA,0.0157
16,AGCTGGCC,-0.179
17,AGAGTCTA,-0.16
18,AAAAATTG,0.221
19,CAGAAAAA,0.0895
20,AATAGTTG,0.207
21,CTATATAA,0.152
22,AGGGTGAT,-0.055
23,AAATAATC,0.341
24,AATATTGG,0.047
25,AAATACTG,0.172
26,AGGTAGTC,-0.165
27,CTTGAATA,0.155

row,Sequence,PBM E-score
1,CAAAATAG,0.0554
2,AGGACAAC,0.0906
3,CTAATTCC,0.0934
4,ACGAGGAC,-0.181
5,AAGCAAGG,-0.0139
6,AATTAACC,0.158
7,GTGTGTGA,0.0756
8,CAGGAACG,-0.0646
9,TGATACCA,0.092
10,ATTATTTC,0.332
11,AAGGAAAA,0.398
12,ATACGGTA,0.125
13,CACTACTA,0.094
14,ACGAAAAT,0.259
15,AGCTGACA,-0.103
16,AAATTGAT,0.336
17,GAATACTC,0.0489
18,AAAAACAT,0.21
19,AGGAACAG,-0.0964
20,ATGATTCC,0.336
21,GAGCTCAC,-0.27
22,ACATTCCC,0.0614
23,CATAAATC,0.146
24,GTTTGATA,0.177

# From the supplement of paper PMC3334620
